# USP8 inh: inhibitors of human USP8 deubiquitinase | 4.2% of 47,000 active | inhibition, % at 20 µM | purified USP8, Ub-rhodamine cleavage fluorescence, 30 min
# USP17 inh: inhibitors of human USP17 deubiquitinase; Ubiquitin carboxyl-terminal hydrolase 17-like protein 5 (Homo sapiens), A8MUK1; purified USP17, Ub-rhodamine cleavage fluorescence, 3 h; inhibition, % at 50 µM; 6.5% of 47,000 active; AID 1645855, 2021
# USP10 block: inhibitors of human USP10 deubiquitinase; 1.1% of 47,000 active; purified USP10, Ub-rhodamine fluorescence, 60 min; AID 1645856, 2021; inhibition, % at 20 µM
# USP30 inh: inhibitors of human USP30 deubiquitinase; 5.3% of 47,000 active; Ubiquitin carboxyl-terminal hydrolase 30 (Homo sapiens), Q70CQ3; inhibition, % at 25 µM; AID 1645860, 2021; purified USP30, Ub-rhodamine cleavage fluorescence
# Target sequence (Q70CQ3 whole entry, looked up): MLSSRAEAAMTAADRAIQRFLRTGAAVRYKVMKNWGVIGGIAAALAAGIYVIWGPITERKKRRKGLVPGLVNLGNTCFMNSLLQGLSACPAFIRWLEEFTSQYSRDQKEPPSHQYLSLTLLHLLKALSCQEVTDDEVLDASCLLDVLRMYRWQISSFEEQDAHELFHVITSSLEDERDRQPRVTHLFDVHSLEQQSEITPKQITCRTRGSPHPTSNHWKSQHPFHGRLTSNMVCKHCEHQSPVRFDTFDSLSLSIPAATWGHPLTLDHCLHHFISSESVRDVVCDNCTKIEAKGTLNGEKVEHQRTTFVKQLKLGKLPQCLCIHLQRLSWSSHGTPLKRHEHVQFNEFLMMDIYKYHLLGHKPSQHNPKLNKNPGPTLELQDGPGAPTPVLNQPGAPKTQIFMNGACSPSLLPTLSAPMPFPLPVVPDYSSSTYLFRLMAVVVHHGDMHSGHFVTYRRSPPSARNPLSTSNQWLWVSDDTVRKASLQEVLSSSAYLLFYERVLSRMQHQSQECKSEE
# USP7 block: inhibitors of human USP7 deubiquitinase; Ubiquitin carboxyl-terminal hydrolase 7 (Homo sapiens), Q93009; purified USP7, Ub-rhodamine cleavage fluorescence; inhibition, % at 20 µM; 0.3% of 47,000 active
# UCHL1 block: inhibitors of human UCHL1 deubiquitinase; inhibition, % at 20 µM; 0.2% of 47,000 active; AID 1645859, 2021; purified UCHL1, Ub-rhodamine cleavage fluorescence
# * hit, by the source's call; x = not tested or not shown. Hits are enriched below; roughly 13% of the tested compounds scored in any of these assays. Rule as the data show it: active = inhibition above about 30%; inactive = the rest.
SMILES,USP8 inh,USP17 inh,USP10 block,USP30 inh,USP7 block,UCHL1 block
COc1cnc(CSc2ncccn2)cc1OCC(=O)Nc1cc(C)ccc1C,-63,-16,-1,55*,2,0
Cc1ccc(C)c(S(=O)(=O)N2CCN(c3ccc4nnc(-c5ccco5)n4n3)CC2)c1,76*,63*,39*,41*,37*,45*
COc1cc(Cl)ccc1Nc1ncc(C(=O)Nc2cc(OC)c(OC)c(OC)c2)c2ccccc12,33*,94*,5,-4,8,2
COc1ccc(Nc2nc3c(S(=O)(=O)c4ccccc4)nnn3c3ccccc23)cc1Cl,7,20,8,16,2,0
CC(C)(C)OC(=O)N1CCC[C@H]1C(=O)N1CCC(C(=O)N[C@H](CC(N)=O)C(=O)O)(c2ccccc2)CC1,3,8,3,4,-1,-1
O=C(/C=C/c1cccc(F)c1)N1CCc2ccccc21,42*,20,9,29,11,2
Cn1nc(C(=O)N2CCCCC2)c2c1-c1ccsc1CC2,-5,16,-2,x,-90,0
CCn1cc2c(n1)c(=O)n(Cc1ccccc1)c(=O)n2CC(=O)Nc1ccc(C)cc1C,93*,36*,30*,33*,30*,4
O=C(NCCc1ccccc1)c1cn2cc(Cl)ccc2n1,0,-1,1,0,0,-2
CCc1ccc(C2c3c(-c4cc(C)cc(C)c4O)n[nH]c3C(=O)N2Cc2cccnc2)cc1 (configuration not stated),74*,15,15,3,3,8
CC(=O)c1c(O)c2ccccc2n(C2CCCCC2)c1=O,49*,-47,-8,-115,-15,-13
Cc1ccc(NC(=O)c2cn(Cc3ccccc3)nc2-c2cccnc2)c(C)c1,0,2,2,2,-8,1
O=C(c1ccccn1)N1C[C@H]2C[C@H]3[C@](C1)(CN(Cc1ccc(Cl)cc1)S3(=O)=O)O2,-15,0,2,-6,-10,-3
Cc1ccc(C(C)C(=O)N2CCC(c3onc4c3CCCC4)CC2)cc1 (configuration not stated),2,7,4,16,0,1
O=C1CC(C(=O)Nc2ccc3c(c2)OCO3)n2nc(SCc3ccccc3)nc2N1 (configuration not stated),15,10,33*,28,12,5
Cn1nc(-c2ccccc2)c(COC(=O)c2ccc([N+](=O)[O-])cc2)c1Cl,5,60*,8,11,6,7
Cc1nccc(C(=O)N2CCCC(Cc3cnc(N(C)C)cn3)CC2)n1 (configuration not stated),20,19,1,16,4,1
COc1ccc(S(=O)(=O)N(C)Cc2cccs2)cc1OC,15,11,0,27,5,0
OCc1ccc(-c2cnc3sc(NCCc4ccccn4)nn23)cc1,18,13,3,29,6,2
Cc1ccc(CNC(=O)[C@@H]2Cc3c([nH]c4ccccc34)C3c4ccccc4C(=O)N32)cc1 (some centres not stated),5,-13,-8,-71,-2,0
Cc1cc2oc(=O)cc(COC(=O)c3ccc4[nH]c(C)c(C)c4c3)c2cc1Cl,23,46*,6,-98,-8,-1
Cc1ccc(N2CCN(C(=O)CSc3ncccc3-c3noc(C)n3)CC2)cc1,-11,0,-1,-11,0,-3
O=C(N1CCC(O)CC1)C1(Cc2ccc(-c3ccc(F)c(F)c3)cc2)CCOCC1,12,-6,-1,4,-7,1
O=S(=O)(c1ccc(Cl)cc1)c1cnc2ccccc2c1N1CCCCCC1,8,9,2,-9,5,3
Cc1cc(C)n(-c2ccnc(N3CCC(C(=O)NCC(C)C)CC3)n2)n1,0,0,-2,3,1,-3
SMILES,USP8 inh,USP17 inh,USP10 block,USP30 inh,USP7 block,UCHL1 block
CCOc1cccc(NC(=O)c2ccc(S(=O)(=O)N3CCc4ccccc4C3)cc2)c1,28,53*,10,41*,9,2
O=C(NCCn1cc(SCC(=O)N2CCOCC2)c2ccccc21)c1ccc(Cl)cc1Cl,-217,-4,-5,4,-1,0
Cc1cc(C)c(NC(=O)Cn2c(=O)n(CCC(=O)NCc3ccc4c(c3)OCO4)c(=O)c3sccc32)c(C)c1,27,75*,57*,27,30*,8
Cc1ccc(C)c(Cn2nnc3c(=O)[nH]c(C4CCN(S(=O)(=O)c5ccc(S(=O)(=O)N6CCOCC6)cc5)CC4)nc32)c1,56*,40*,15,33*,12,5
Cc1ccc(NC(=O)c2ccccc2C)cc1,14,9,3,20,2,1
CCn1c(SCc2nc(N)c3ccccc3n2)nc2ccccc21,33*,54*,-3,39*,-5,2
O=C(NCc1cccnc1)c1cnn2c(C(F)(F)F)cc(-c3ccc(F)cc3)nc12,-1,36*,0,56*,-4,0
CCOC(=O)C1C2C(=O)N(C)c3ccccc3C(=O)C12C (configuration not stated),-1,-2,0,14,-2,0
Cc1ccc(CNC(=O)C2CCN(C3=NS(=O)(=O)c4ccccc43)CC2)cc1,0,-16,-6,-61,-1,-3
CCCc1ccc(S(=O)(=O)Nc2ccccc2F)cc1,15,26,12,32*,4,3
Cc1ccc(C(=O)Nc2c(C(=O)N3CCN(c4ccccc4)CC3)[nH]c3ccccc23)cc1,0,34*,4,0,-4,3
CCCc1nc2ccccc2n1CC(=O)N1CCc2ccccc21,5,12,0,15,3,1
COc1cc2c(=O)n(CCC(=O)NCc3ccco3)c(=O)n(CC(=O)Nc3c(C)cccc3C)c2cc1OC,38*,61*,-3,30*,9,8
c1ccc(COc2ncnc3scc(-c4ccccc4)c23)cc1,12,14,4,-19,-2,1
Cc1cn([C@H]2CC(O)C(CO)O2)c(=O)[nH]c1=O (some centres not stated),1,-6,0,10,0,-3
O=C(Oc1coc(CSc2ncccn2)cc1=O)c1ccccc1F,2,10,3,-14,-11,2
O=C1CC(C(=O)Nc2ccc3c(c2)OCO3)n2ncc(-c3ccccc3)c2N1 (configuration not stated),38*,14,3,0,7,-3
CCCCCC(=O)N1c2ccccc2NC2=C(C(=O)CC(c3ccc(C(C)(C)C)cc3)C2)C1c1ccncc1 (configuration not stated),2,74*,7,25,7,4
O=C(CCC(=O)N1CCC(C(=O)N2CCCCC2)CC1)Nc1ccc(Oc2ccccc2)cc1,3,7,-4,11,-12,-4

# Screening data (PubChem)
